Source: PubChem BioAssay (NCATS)
Values joined by “and” are separate entries in the source; they are usually repeats but may differ in a detail not shown here. Equal values may be shown once. Results filed as inconclusive are left out. Where a call stands in place of a potency, no number is given. Active and inactive are the calls of the source. Unless noted, calls follow the shape of the dose curve; as a rule, active = well fitted curve in the direction sought with a large enough effect; inconclusive = small, poorly fitted or top-dose-only effect, or another doubt; inactive = no such curve, though single readings can be large; an effect the other way counts as inactive or inconclusive.

Columns and labels:
[1] = molecular target: Cytochrome P450 3A4 (Homo sapiens) (UniProt P08684); assay: qHTS Assay for Inhibitors and Substrates of Cytochrome P450 3A4 (AID 884); also: nearly all actives have a fitted effect of over 50% in size; also: potency is read from the fitted curve at half-maximal effect
Chain of Cytochrome P450 3A4 (Homo sapiens) (P08684 whole entry, looked up): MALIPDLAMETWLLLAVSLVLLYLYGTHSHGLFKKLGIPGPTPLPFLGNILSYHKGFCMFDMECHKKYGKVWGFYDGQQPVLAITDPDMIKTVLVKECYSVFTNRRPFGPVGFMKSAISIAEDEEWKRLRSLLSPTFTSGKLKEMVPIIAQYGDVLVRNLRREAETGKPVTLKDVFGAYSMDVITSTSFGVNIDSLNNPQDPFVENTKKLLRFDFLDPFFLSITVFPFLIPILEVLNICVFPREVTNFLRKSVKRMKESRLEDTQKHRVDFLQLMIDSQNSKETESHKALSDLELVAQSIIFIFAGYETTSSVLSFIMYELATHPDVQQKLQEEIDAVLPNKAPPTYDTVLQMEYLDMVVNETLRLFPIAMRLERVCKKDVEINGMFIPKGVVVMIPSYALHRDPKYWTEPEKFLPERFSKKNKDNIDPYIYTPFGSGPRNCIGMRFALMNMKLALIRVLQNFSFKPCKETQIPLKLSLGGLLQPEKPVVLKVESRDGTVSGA
How it was run: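 Luminescent readout of luciferin produced by CYP3A4 (20 nM) dealkylation of Luciferin-PPXE, 25 uM (its KM). NADPH-driven reaction ran 60 min at RT after 10 min compound preincubation; data scaled to 57 uM ketoconazole as 100% inhibition.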

[2] = Confirmation and Secondary Assay for Modulators of Hemoglobin Beta Chain Splicing at IVS2 654 locus (AID 910);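 also: HeLa cells stably carrying EGFP split by mutant beta-globin IVS2-654 intron; per-well total GFP intensity by laser scanning cytometry after 2-day treatment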
How it was run: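 Readout: per-well total peak green fluorescence (488 nm ex, 500–520 nm em) from objects 5–250 µm, reflecting correct splicing of an EGFP-654 reporter. Compounds were applied for 2 days at 37 °C to overnight-plated HeLa EGFP-654 cells; controls were DMSO and 500 nM IVS2-654 PNA.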

[3] = Confirmation and Secondary Assay for Modulators of Hemoglobin Beta Chain Splicing at IVS2 705 locus (AID 930);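 also: HeLa cells stably expressing the EGFP-705 splicing reporter; GFP fluorescence per well restored by corrected splicing of the IVS2-705 intron in EGFP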
How it was run: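 HeLa EGFP-705 reporter; 500 cells/well, o/n 37C 5% CO2; cpd 2 d; 488 ex/500-520 em laser scan; total peak GFP intensity/well. Ref: 500 nM […] antisense PNA.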

[4] = qHTS Assay for Lipid Storage Modulators (AID 1519; calls by dose curve); details: Drosophila S3 cells, BODIPY lipid droplet/cell ratio, laser cytometry, cells loaded with oleic acid; for activity change, negative = inhibition: at 57.5 µM (top of the series)
How it was run: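 Cells seeded at 5,000 per well were treated with compounds over a concentration series and loaded with oleic acid (400 uM, as added). Lipid droplet fluorescence (488 nm excitation, 500-530 nm channel) was read by laser-scanning cytometry and normalized to 20 uM Triacsin C.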

[5] = molecular target: Ubiquitin carboxyl-terminal hydrolase 1 (Homo sapiens) (UniProt O94782); assay: Inhibitors of USP1/UAF1: Pilot qHTS (AID 504865);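 also: rhodamine fluorescence freed from ubiquitin-rhodamine substrate followed over time; top concentration of the series differs between compounds; nearly all actives have a fitted effect of over 35% in size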
Chain of Ubiquitin carboxyl-terminal hydrolase 1 (Homo sapiens) (O94782 whole entry, looked up): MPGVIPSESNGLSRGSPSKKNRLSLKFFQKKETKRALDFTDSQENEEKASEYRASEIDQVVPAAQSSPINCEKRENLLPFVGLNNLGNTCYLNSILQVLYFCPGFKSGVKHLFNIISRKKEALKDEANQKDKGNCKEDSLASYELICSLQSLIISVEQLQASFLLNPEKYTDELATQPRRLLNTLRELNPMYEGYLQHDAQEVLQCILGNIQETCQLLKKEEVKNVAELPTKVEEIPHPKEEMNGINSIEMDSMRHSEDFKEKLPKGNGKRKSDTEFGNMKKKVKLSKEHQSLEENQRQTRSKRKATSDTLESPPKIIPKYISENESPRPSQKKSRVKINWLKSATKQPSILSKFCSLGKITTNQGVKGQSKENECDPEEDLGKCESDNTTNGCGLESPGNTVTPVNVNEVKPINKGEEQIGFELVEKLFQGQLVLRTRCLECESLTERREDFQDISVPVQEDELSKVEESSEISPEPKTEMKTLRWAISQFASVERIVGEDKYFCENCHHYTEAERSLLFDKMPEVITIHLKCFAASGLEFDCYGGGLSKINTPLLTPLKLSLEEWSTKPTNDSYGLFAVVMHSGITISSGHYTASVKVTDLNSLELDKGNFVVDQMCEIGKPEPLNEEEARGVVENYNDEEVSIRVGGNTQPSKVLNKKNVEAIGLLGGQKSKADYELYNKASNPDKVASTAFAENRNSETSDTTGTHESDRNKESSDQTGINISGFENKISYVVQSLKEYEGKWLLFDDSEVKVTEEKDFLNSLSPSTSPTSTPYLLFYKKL
How it was run: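 Kinetic fluorescence assay: 1nM USP1/UAF1, 15 min compound preincubation, then 150nM Ub-Rho; 480/540 nm.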

[6] = molecular target: Cytochrome P450 3A4 (Homo sapiens) (UniProt P08684); assay: qHTS Assay for Activators of Cytochrome P450 3A4 (AID 885); also: nearly all actives have a fitted effect of over 65% in size
How it was run: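 Activators are scored by enhanced luminescence from CYP3A4 conversion of luciferin-PPXE (25uM, equal to KM) to luciferin, after 60 min at RT with an NADPH-regenerating system.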

[7] = measured here: cell count channel max response
[8] = measured here: lipid channel max response

Structure (SMILES)	Potency [1]	Potency [2]	Potency [3]	activity change, negative = inhibition [4]	max response [4, 7]	max response [4, 8]	Potency [5]	Potency [6]
CC(=O)C1CC[C@H]2C3CC[C@@H]4CC(O)CC[C@@]4(C)C3CC[C@]12C (stereo partly drawn)	inactive	inactive	inactive	12.3% (inactive)	9.69%	25.9%	inactive	
CC1O[C@@H](OC2CC[C@@]3(C=O)C4CC[C@]5(C)C(C6=CC(=O)OC6)CC[C@@]5(O)C4CC[C@]3(O)C2)C(O)C(O)C1O (stereo partly drawn)	inactive	inactive	inactive	2.77% (inactive)	-0.564%	4.22%	inactive	
O=c1cccc2n1CC1CC2CN2CCCCC12 (stereo not drawn)	inactive	inactive	inactive	0.982% (inactive)	1.81%	1.59%	inactive	
COc1cc(C2c3cc4c(cc3C(O)C3COC(=O)C23)OCO4)cc(OC)c1O (stereo not drawn)	6.31 µM (active)		inactive	7.14% (inactive)	-1.69%	6.73%	inactive	inactive
CC1C(=O)OC2C(O)C34C5OC(=O)[C@@]3(OC3OC(=O)[C@H](O)[C@]34C(C(C)(C)C)C5O)[C@]12O (stereo partly drawn)	inactive	inactive		0.291% (inactive)	13.6%	14.3%	inactive	
FC(F)(F)c1cccc(N2CCNCC2)c1	inactive	inactive	inactive	4.68% (inactive)	-7.45%	-3.82%	inactive	
CC(N)C(O)c1ccc(O)c(O)c1 (stereo not drawn)	inactive	inactive		9.23% (inactive) and 2.97% (inactive)	10.7% and 5.9%	23.4% and 5.16%	inactive	
COC(=O)COc1cc(Cl)c(Cl)cc1Cl	inactive	inactive		2.27% (inactive)	13.1%	15.5%	inactive	
CCC(C)C(=O)OC1C(O)C2C(CN3CC(C)CCC3[C@]2(C)O)C2C[C@]34O[C@@]5(O)C(OC(=O)C(C)(O)C(C)O)CCC3(C)C5C(OC(C)=O)C(OC(C)=O)C4[C@@]21O (stereo partly drawn)	inactive	inactive	inactive	4.38% (inactive)	24.4%	35.3%	inactive	
Cc1c(O)c(O)cc2c1CC=C1[C@]3(C)CC[C@]4(C)CC[C@@](C)(C(=O)O)CC4[C@]3(C)CC[C@]12C (stereo partly drawn)	inactive	inactive	inactive	-4.4% (inactive)	19.2%	14.7%	inactive	
CC(N)[C@H](O)c1ccccc1 (stereo partly drawn)	inactive	inactive	inactive	2.72% (inactive)	12.8%	19.5%	inactive	
COc1cc(OC)c2c(c1)OC(c1ccc(OC)c(OC)c1)C(O)C2 (stereo not drawn)	inactive	inactive	inactive	10.8% (inactive)	10.1%	29.4%	inactive	
COC(=O)COc1ccc(Cl)cc1Cl	inactive	inactive	inactive	8.24% (inactive)	0.885%	8.23%	inactive	
C/C=C(\C)C(=O)OC1CC(OC(C)=O)[C@@]2(C(=O)OC)COC3C2[C@@]12CO[C@](O)(C(=O)OC)C2[C@](C)(C12OC1(C)C1CC2OC2OC=C[C@]21O)C3O (stereo partly drawn)	12.6 µM (active)	inactive	inactive	-3.34% (inactive)	-9.57%	-10.6%	inactive	inactive
CC(C)c1cc2c(c(O)c1O)[C@]1(C(=O)O)CCCC(C)(C)C1CC2 (stereo partly drawn)	0.316 µM (active)	inactive	inactive	4.21% (inactive)	-11.1%	-4.62%	inactive	inactive
CC(N)[C@@H](O)c1ccccc1 (stereo partly drawn)	inactive	inactive	inactive	6.04% (inactive)	11.6%	28.2%	inactive	
N#C/C(=C\c1cccc(O)c1)C(=O)O	inactive	inactive	inactive	5.07% (inactive)	0.883%	7.48%	inactive	
CNc1ccccc1C(=O)O	inactive	inactive		-0.857% (inactive)	25%	25.4%	inactive	
CC1CC2CC(=O)C3CCCN4CCCC2[C@]34C1 (stereo partly drawn)	inactive	inactive	inactive	3.72% (inactive)	9.37%	11.3%	inactive	
CC1CC[C@]2(NC1)OC1CC3C4CC=C5CC(O)CC[C@@]5(C)C4CC[C@]3(C)C1C2C (stereo partly drawn)	inactive	inactive	inactive	2.46% (inactive)	14.9%	22.2%	inactive	
CCC(C)C(=O)c1c(O)c(C)c2oc3c(C)c(O)c(C(=O)C(C)CC)c(O)c3c2c1O (stereo not drawn)	inactive	inactive	inactive	-5.67% (inactive)	-3.74%	-10.1%	inactive	
CC(C)(C#N)O[C@H]1OC(CO)C(O)C(O)C1O (stereo partly drawn)	inactive	inactive		4.98% (inactive)	13.6%	22.9%	inactive	
CC1(C)C(O)CC(O)[C@]2(C)C1CC(=O)[C@]1(C)C2CC[C@@]2(C)C(c3ccoc3)OC(=O)C3OC321 (stereo partly drawn)	6.31 µM (active)	inactive	inactive	-5.65% (inactive)	17%	11.8%	inactive	inactive
Cc1cc(OC(=O)N2CCCCC2)c(C(C)C)cc1[N+](C)(C)C	inactive	inactive	inactive	8.28% (inactive)	17.5%	31.1%	inactive	
CCC1CN2CCC1CC2C(O)c1ccnc2ccc(OC)cc12 (stereo not drawn)	inactive	inactive	inactive	6.54% (inactive)	2.56%	12.3%	inactive	
CCC(C)C(=O)OC1C(O)C2C(CN3CC(C)CCC3[C@]2(C)O)C2C[C@]34O[C@@]5(O)C(OC(=O)C(C)(O)CC)CCC3(C)C5C(OC(C)=O)C(OC(C)=O)C4[C@@]21O (stereo partly drawn)	inactive	inactive	inactive	3.69% (inactive)	17.1%	25.4%	inactive	
CC1=C2CCC3C4CCC(=O)[C@@]4(C)CCC3[C@]2(C)CCC1=O (stereo partly drawn)	5.01 µM (active)	inactive	inactive	7.19% (inactive)	5.35%	8.56%	inactive	inactive
